# From PubChem
# Sampled rows, rich in hits. Any-hit rate of the full collection: about 2.4%.
# D2 antagonist – HTS Assay for Allosteric Antagonists of the Human D2 Dopamine Receptor: Primary Screen for Antagonists | HEK293 TREx D2 cells, calcium flux, dopamine EC80 | D(2) dopamine receptor (Homo sapiens), P14416 | inhibition, % at 10 µM | 340,000 compounds, 2% hits; in the data active = inhibition above about 30%; inactive = below that, where a call was filed; note: 0% is about no effect
# Target sequence (P14416 whole entry, looked up): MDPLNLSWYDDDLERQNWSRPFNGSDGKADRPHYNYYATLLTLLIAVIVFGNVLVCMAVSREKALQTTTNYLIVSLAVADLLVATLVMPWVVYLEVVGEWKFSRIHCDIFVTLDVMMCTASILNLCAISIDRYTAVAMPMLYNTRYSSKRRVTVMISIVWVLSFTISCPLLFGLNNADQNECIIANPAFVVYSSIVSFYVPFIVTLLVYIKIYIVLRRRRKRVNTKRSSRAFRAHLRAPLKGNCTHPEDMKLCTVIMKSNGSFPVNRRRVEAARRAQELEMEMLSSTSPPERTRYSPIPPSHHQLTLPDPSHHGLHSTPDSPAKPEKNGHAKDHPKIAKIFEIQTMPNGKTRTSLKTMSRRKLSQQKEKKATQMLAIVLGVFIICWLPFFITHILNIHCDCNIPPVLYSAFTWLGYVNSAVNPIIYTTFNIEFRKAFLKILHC
#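 Calcium flux kinetic readout in an inducible HEK293 TREx D2 line plated overnight at 30 C. After 180 s compound exposure, an EC80 dopamine challenge follows with another 180 s kinetic read to detect antagonism.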
# D2 PAM-1 – HTS Assay for Positive Allosteric Modulators of the Human D2 Dopamine Receptor: Primary Screen for Potentiators; AID 485347, 2010; 340,000 compounds, 0.34% hits; potentiation, % at 10 µM; HEK293 T-REx D2, calcium flux, EC20 dopamine potentiation; D(2) dopamine receptor (Homo sapiens), P14416;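 active = potentiation over 3 SD above the plate norm, cut at about 30% in these data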; note: 0% is about no effect
#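 Calcium flux readout, no-wash dye, 1 read/s. Inducible HEK293 Trex D2 line, overnight 30 C. Compound alone 180 s (agonist flags), then EC20 dopamine, another 180 s to score potentiation.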
# D2 ag-1 – HTS Assay for Allosteric Agonists of the Human D2 Dopamine Receptor: Primary Screen for Agonists | D(2) dopamine receptor (Homo sapiens), P14416 | HEK293 T-REx D2 cells, calcium flux agonist mode | activation, % at 2 µM | 340,000 compounds, 0.53% hits | AID 485358, 2010;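 active = activation over 3 SD above normal in the single-dose calcium agonist read, cut at about 30% in these data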; note: 0% is about no effect
#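 HEK293 Trex D2 cells, tetracycline-induced, o/n 30 C 5% CO2; no-wash Ca dye, RT 30–90 min; 10-cycle baseline, 23 nl cpd added, kinetic Ca read 180 s; agonist hits = positive Ca response.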
# D2 PAM-2 – Beta-Arrestin HTS for Positive Allosteric Modulators of the Human D2 Dopamine Receptor: Potentiators. D(2) dopamine receptor (Homo sapiens), P14416. DiscoveRx D2 beta-arrestin cells, luminescence, 90 min; 100% = 57 uM dopamine signal. potentiation, % (concentration not given with the values). 360,000 compounds, 0.23% hits. AID 624464, 2012; in the data active = potentiation above about 50%
#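 PathHunter beta-arrestin assay in DiscoveRx D2 cells. Compounds were added with an EC20 of dopamine (50 nM final) for 90 min at 37 deg C. Luminescence was read 1 h after detection reagent, with 57 uM dopamine as the EC100 control.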
# D2 ag-2 – Beta-Arrestin HTS for Positive Allosteric Modulators of the Human D2 Dopamine Receptor: Agonists | activation, % (no concentration beside the values) | AID 624465, 2012 | 360,000 compounds, 0.084% hits | DiscoveRx PathHunter D2 beta-arrestin, luminescence, 90 min; 100% = 57 uM dopamine signal | D(2) dopamine receptor (Homo sapiens), P14416; in the data active = activation above about 40%
#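 DiscoveRx PathHunter D2 beta-arrestin cells (2,100/well) attached overnight, then compound-stimulated 90 min at 37 C in HBSS/10 mM HEPES/0.1% Tween-20 buffer; beta-galactosidase complementation read by luminescence after 1 h at ambient temperature. Dopamine 57 uM final (EC100) as control.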
# An asterisk follows results filed as active; u = inconclusive; x = no result given.
SMILES,D2 antagonist,D2 PAM-1,D2 ag-1,D2 PAM-2,D2 ag-2
CCCn1nc(C(=O)NCc2ccc3c(c2)OCO3)c2ccccc2c1=O,5.4,38.7*,-1.2,-6.1,10.7
CC1=NN(Cc2ccccc2)C(=O)/C1=C\c1ccc(N(C)C)cc1,-4.6,-5.8,-1.2,0.5,-2.4
Cc1ccc(NC(=O)CSCc2c(C)noc2C)cc1C,0.9,-7.9,-0.5,7.6,-4.8
Cc1nn(C)c(C)c1S(=O)(=O)N(CC(=O)N1CCN(c2ccccc2)CC1)c1ccc(C(C)C)cc1,x,2.2,-0.1,x,x
Cc1cc(C)c2c(C)c(C(=O)N3CCC(c4nc5ccccc5s4)CC3)oc2c1,x,-8.7,0.4,x,x
Cc1cccc(NC(=O)[C@@H]2CCCN2C2=NS(=O)(=O)c3ccccc32)c1C,-7.5,6.0,0.0,-4.4,1.7
O=C(OCCc1cc2ccccc2c(=O)o1)c1ccc(F)cc1,2.9,6.8,-2.8,-6.9,-1.7
Cn1c(=O)c2sccc2n2c(CCC(=O)Nc3ccc(F)cc3)nnc12,x,-9.6,0.1,x,x
CN1CCC(N(C)S(=O)(=O)c2ccc(F)cc2F)CC1,32.8*,-8.3,2.2,-15.3,-2.1
Cc1cccc(NC(=O)c2sc3nc(-c4cc5ccc(O)cc5oc4=O)[nH]c(=O)c3c2C)c1,x,x,-0.1,x,x
Cc1ccc(NC(=O)CSc2nc3ccccc3c3nc(CCn4c(C)nc5ccccc54)nn23)cc1F,x,2.2,0.1,x,x
CC(C)CC(=O)NC1(C(F)(F)F)C(=O)Nc2c1c(=O)[nH]c(=O)n2-c1ccccc1 (stereo unspecified),x,9.0,-0.3,x,x
Clc1cccc2c1CCN(Cc1nc(-c3cnccn3)no1)C2,40.0*,-11.3,1.1,-1.5,-5.4
CCN1C(=O)[C@H]2[C@@H](c3ccc(C)cc3)N3C(=O)N(c4ccccc4)C(=O)[C@@]3(Cc3ccc(Cl)cc3)[C@H]2C1=O,4.4,5.2,1.9,-72.4,-0.7
CC1(C(=O)O)CCC(C(=O)Nc2ccc(OC(F)(F)Cl)cc2)C1(C)C (stereo unspecified),42.8*,-5.2,0.9,-7.6,2.4
Cn1nc(-c2ccc(Cl)cc2)c2cc(C(=O)N3CCOCC3)sc21,30.9*,10.0,0.4,-3.0,0.5
O=C(CN(c1cccc(C(F)(F)F)c1)S(=O)(=O)c1ccccc1)N1CCOCC1,13.1,4.3,0.5,-0.1,u
COc1ccc(CNC(=O)CCCn2c(=O)c3cccn3c3ccc(F)cc32)cc1OC,x,5.3,-0.2,x,x
COc1ccc(CCNC2CCc3ccccc3C2)cc1 (stereo unspecified),81.0*,-12.1,-0.6,-69.0,-4.8
c1ccc(Cc2nnc3n2CCCCC3)cc1,-7.4,-3.7,0.0,-14.5,-1.3
Nc1nnc(SCC(=O)NNC(=O)c2ccccc2)s1,37.2*,-7.2,-0.1,-8.8,-4.8
COc1ccccc1-c1nc2c(c(SCc3cc(C)ccc3C)n1)Cc1c(CO)cnc(C)c1O2,x,1.8,-0.8,x,x
CCc1ccc(NC(=O)Cn2c(-c3cncs3)nc3ccccc32)cc1,x,x,-0.6,x,x
Cc1cc(Cl)ccc1OCCCC(=O)NCCCn1ccnc1,35.7*,0.3,1.5,-7.7,-4.0
O=C(O)c1ccc(N=Cc2c(O)ccc3ccccc23)cc1,-5.1,-14.7,38.8*,3.3,6.0
SMILES,D2 antagonist,D2 PAM-1,D2 ag-1,D2 PAM-2,D2 ag-2
CCOC(=O)C1(CCOc2ccccc2)CCN(Cc2ccc(O)c(OCC)c2)CC1,39.0*,-14.5,-0.1,-26.1,8.2
Cc1ccccc1C(=O)Nc1cccc(C(=O)Nc2ccccc2C(=O)O)c1,2.5,33.3*,0.5,18.5,2.9
CCOCCCNC(=O)c1cc(C)nn1-c1ccccc1,36.1*,6.0,1.1,-4.8,-6.1
Cc1cc(F)ccc1NC(=O)CS(=O)(=O)c1cccc2nsnc12,x,-7.8,-0.2,x,x
CCN(CC)C(=O)C(C)OC(=O)c1ccc(O)cc1 (stereo unspecified),30.3*,12.1,-0.2,3.1,0.7
O=C(Nc1ccc(S(=O)(=O)NC2=NCCCCC2)cc1)c1ccc([N+](=O)[O-])s1,-20.0,-2.5,0.5,68.0*,7.4
O=c1onc(-c2ccc(Cl)cc2Cl)n1-c1cccnc1,5.1,11.7,0.4,59.3*,59.9*
O=C(Cn1cccc1C(=O)c1ccccc1)NCCN1CCOCC1,54.9*,-15.1,0.8,-4.2,-2.0
COc1cc(OC)cc(C(=O)NCc2cccnc2)c1,-7.4,30.5*,0.9,-39.5,0.0
COc1ccc([N+](=O)[O-])cc1NC(=O)CCCOc1ccccc1,2.3,-34.9,0.0,-19.0,-3.3
Cc1cc(C)c(NC(=O)Cn2c(=O)n(CC(=O)NCc3ccccc3Cl)c(=O)c3sccc32)c(C)c1,x,-2.3,0.6,x,x
COc1ccc(C)cc1NC(=O)c1cc2c(s1)-c1ccccc1SC2,x,-4.6,-0.4,x,x
CC(C)c1ccc2nc(N)sc2c1,-18.9,-3.3,-0.3,-6.2,0.6
Brc1ccc(-c2cn3c(n2)SCC3)cc1,33.1*,19.1,-1.1,-2.2,2.6
CC1CCN(c2nn3c(=O)c(C(=O)NCc4ccc(Cl)cc4)cnc3s2)CC1,x,1.8,-0.1,x,x
CCOc1ccc(CCNC(=O)c2ccc3c(c2)N(Cc2ccccc2F)C(=O)c2ccccc2S3=O)cc1OCC (stereo unspecified),x,-5.5,0.4,x,x
COc1ccc(C(=O)NCCc2cnc[nH]2)cc1OC,34.9*,19.3,-0.6,-18.1,-7.8
CCOc1ccccc1CNC(=O)c1cnc2sc(N(CC)CC)nn2c1=O,x,-9.8,x,x,x
CC(=O)N1C(C)(C)CC(=NOC(=O)c2ccc(C)cc2)CC1(C)C,-19.6,-1.9,-0.4,67.3*,u
COc1ccc(-n2nc(C(=O)NCC(=O)NCCc3ccc(OC)c(OC)c3)c3ccccc3c2=O)cc1Cl,-21.0,55.1*,1.3,23.3,u
COC(=O)C1CCN(C(=O)CSc2nc3ccc(OC)cc3[nH]2)CC1,2.2,11.0,1.5,-19.4,-0.9
O=C(Nc1cccc(Cl)c1)c1nc[nH]c1C(=O)N1CCc2ccccc2C1,56.4*,-26.3,-0.8,-28.1,-1.3
CN1CCN(S(=O)(=O)c2cc([N+](=O)[O-])ccc2Cl)CC1,3.3,1.1,0.4,27.9,4.5
COc1ccc(/C=C2/N=C(SCC(=O)Nc3cc(C)on3)N(c3ccccc3)C2=O)cc1,31.5*,1.1,-1.0,7.4,-0.5
